Data published in PubChem BioAssay AID485346 (Sanford-Burnham Center for Chemical Genomics, 2010).
The campaign covered roughly 330,000 compounds. About 10,000 (3%) were called active.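 Rule for the calls: active = inhibition of at least 50% at 8 µM in the primary screen; inactive = the rest.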 The entries come from a sample that favours actives as a whole.

Target: Protein Mdm4 (Homo sapiens) + E3 ubiquitin-protein ligase Mdm2 (Homo sapiens) (UniProt O15151+Q00987)
Assay: disruptors of Mdm2/MdmX RING complex – cell-based, luminescence, split luciferase, SaOS-2, uHTS, primary screen (AID 485346)
Conditions: SaOS-2 split-luciferase Mdm2/MdmX complementation, at 8 µM, active compounds read high

Sequence of Protein Mdm4 (Homo sapiens) + E3 ubiquitin-protein ligase Mdm2 (Homo sapiens) (O15151 whole entry, looked up): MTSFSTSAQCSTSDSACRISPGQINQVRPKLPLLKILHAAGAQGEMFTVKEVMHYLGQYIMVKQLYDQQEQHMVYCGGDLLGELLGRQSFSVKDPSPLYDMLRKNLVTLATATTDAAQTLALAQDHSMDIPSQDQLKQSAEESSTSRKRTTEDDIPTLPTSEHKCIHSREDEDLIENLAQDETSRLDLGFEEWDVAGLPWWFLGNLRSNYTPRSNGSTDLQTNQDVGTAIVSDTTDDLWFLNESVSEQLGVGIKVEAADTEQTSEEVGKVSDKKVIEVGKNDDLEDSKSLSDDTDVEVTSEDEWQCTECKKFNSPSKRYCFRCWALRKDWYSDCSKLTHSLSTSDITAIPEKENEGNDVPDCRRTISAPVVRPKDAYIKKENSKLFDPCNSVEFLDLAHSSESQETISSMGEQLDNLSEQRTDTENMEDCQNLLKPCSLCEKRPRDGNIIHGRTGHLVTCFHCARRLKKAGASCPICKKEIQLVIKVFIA
Sequence of Protein Mdm4 (Homo sapiens) + E3 ubiquitin-protein ligase Mdm2 (Homo sapiens) (Q00987 whole entry, looked up): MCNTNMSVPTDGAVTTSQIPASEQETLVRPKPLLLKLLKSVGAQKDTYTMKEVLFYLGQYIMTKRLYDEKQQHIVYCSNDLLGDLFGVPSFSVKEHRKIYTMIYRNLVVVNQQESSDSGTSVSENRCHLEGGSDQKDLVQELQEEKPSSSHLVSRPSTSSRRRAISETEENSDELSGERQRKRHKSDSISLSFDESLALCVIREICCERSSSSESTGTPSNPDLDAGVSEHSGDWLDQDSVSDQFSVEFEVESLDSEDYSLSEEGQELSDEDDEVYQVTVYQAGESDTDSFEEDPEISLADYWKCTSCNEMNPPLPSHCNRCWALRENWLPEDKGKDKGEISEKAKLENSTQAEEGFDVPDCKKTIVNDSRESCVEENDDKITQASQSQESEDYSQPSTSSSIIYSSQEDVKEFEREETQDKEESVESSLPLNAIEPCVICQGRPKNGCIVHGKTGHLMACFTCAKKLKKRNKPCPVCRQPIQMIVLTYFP

inhibition, inactive:
CCOc1cc(N2CCOCC2)c(OCC)cc1NC(=O)c1cc(C)nc2ccccc12 -16.5%
CC(C)(C)c1ccc(/C=C/C(=O)Nc2ncccn2)cc1 -199%
CCOCCCNC(=O)C(NC(=O)c1ccc(=O)[nH]c1)c1ccc(Cl)cc1 (stereo not given) -20.6%
Cc1cc(C)n(CC(O)COc2ccc(C(C)(C)C)cc2)n1 (stereo not given) 0.107%
O=C(CSc1nccn1-c1cccc(F)c1)NC1CCCC1 6.79%
CN=C(NC#N)NCCSCc1nc[nH]c1C 2.92%
COC(c1ccccc1)c1nnc(CCC(=O)N2CCN(CCOc3ccccc3)CC2)o1 (stereo not given) -18.9%
Cc1nn(CC(=O)NCCc2ccccc2)c(=O)c2cc3occc3n12 19%
O=C(Nc1cccnc1)c1ccc(Cl)c([N+](=O)[O-])c1 -11.2%
CCCC(=O)Nc1nc2ccc(NC(=O)c3c(F)c(F)c(OC)c(F)c3F)cc2s1 40.2%
COc1ccc(CC(=O)Nc2sc(Cc3ccccc3)c(C)c2C(N)=O)cc1 -12.1%
O=C(Nc1nc(-c2ccco2)c(-c2ccco2)s1)c1ccco1 27%
COc1ccccc1C(=O)NC(=S)Nc1ccccc1N1CCCCC1 30%
COCCn1c(C)cc(C(=O)COC(=O)CNC(=O)c2ccco2)c1C 3.33%
COC(=O)c1ccc(C23CC4(C2)[C@H](CN(Cc2cccnc2)[C@@H]4c2ccccc2)C3c2ccc(Cl)nc2)cc1 (stereo not given in full) 21.5%
Cc1nnc(Nc2ccccc2F)s1 1.11%
CCN(CC)CCn1cnc2c1c(=O)n(CCOC(=O)c1cc(OC)c(OC)c(OC)c1)c(=O)n2C 11.6%
COc1ccc(C2c3c(C)nn(-c4ccccc4)c3NC(=O)N2c2ccccc2)cc1 (stereo not given) 9.76%
CC(C)(O)C(=O)NN(C(=O)c1ccccc1)c1cccc(Br)c1 -9.41%
CCOc1ccc(CNC(=O)C2CCCN(c3nnc(C)c4c(C)n(-c5ccccc5)nc34)C2)cc1 (stereo not given) 4.48%
CCCCCCCNC(=O)C1(CC2CC(c3cccc(Br)c3)=NO2)CCN(C(=O)c2cc(OCC)c(OCC)c(OCC)c2)CC1 (stereo not given) 18.1%
NC(=O)c1ccc(Nc2ccc3nonc3c2[N+](=O)[O-])cc1 19.2%
O=C(COc1ccccc1O)NC1CCCC1 7.91%
COc1ccc(-c2c(C(C)=O)c(C)nc3sc4c(=O)n(-c5ccc(C)cc5)nnc4c23)cc1 16.5%
Cc1c(Br)c([N+](=O)[O-])nn1C(C)C(=O)Nc1nccs1 (stereo not given) 9.97%
O=C(Nc1ccc2c(c1)OCO2)c1ccc(N2C(=O)c3ccccc3C2=O)cc1 8.21%
Cc1cc(NC(=O)CCC(=O)N(CC(=O)NCC2CCCO2)c2ccccc2C)no1 (stereo not given) 11.6%
CCOC(=O)N1CCC(N2Cc3cccc(C(=O)Nc4c(C)cccc4CC)c3C2=O)CC1 12.5%
CC1(C)C[C@H]2C3=CCC4[C@@]5(C)CC[C@H](O)[C@](C)(CO)C5CC[C@@]4(C)[C@]3(C)C[C@@H](O)[C@@]2(CO)[C@@H](O)[C@@H]1O (stereo not given in full) 17.8%
COc1ccc(CCNC(=O)CN(c2ccccc2)S(C)(=O)=O)cc1OC -2.08%
CNc1ccc(SC#N)cc1 0.392%
FC(F)(F)c1nnc2ccc(N3CCN(c4ccccc4)CC3)nn12 26.8%
CCOP(=O)(OCC)C(Nc1cccc(C)c1)c1ccc(F)cc1 (stereo not given) -2.51%
C=CCOc1ccc(C(=O)Nc2ccccc2C(=O)N2CCCC2)cc1 2.51%
CCn1nc(C)c(CNC(=O)C2CCC(=O)N(Cc3cccc(F)c3)C2)c1C (stereo not given) 28.2%
CC(C)c1nc(CNC(=O)CC2C(=O)NCCN2Cc2ccoc2)cs1 (stereo not given) 17%
Cc1ccc(C(=O)C(=S)N2CCOCC2)cc1 10.1%
Cc1cc(C)c2nc(-c3cccnc3)cc(C(=O)Nc3ccc(S(=O)(=O)Nc4onc(C)c4C)cc3)c2c1 -28.5%
COc1ccc([C@@H]2[C@@H]3C(=O)N(C(C)(C)C)C(=O)[C@@H]3[C@]3(Cc4ccccc4)C(=O)N(c4cccc(Br)c4)C(=O)N23)cc1 37.8%
COc1ccc(C2(CNC(=O)Cc3ccc(OC)c(OC)c3)CCCC2)cc1 10.1%
COn1c(=O)c(=O)n(OC)c2ccccc21 -14.5%
CC(=O)Nc1ccc(S(=O)(=O)Nc2cc(C)cn(Cc3ccc(C)cc3)c2=O)cc1 17.7%
CC(=O)c1nc2ccccc2n1Cc1ccccc1 4.16%
N#C/C(=C\c1ccc(-c2cccc([N+](=O)[O-])c2)o1)C(=O)NCCN1CCOCC1 10.3%
O=C(O)CCCCCNc1ncnc2ccc(Br)cc12 -1.34%
CC(=NC1CCN(Cc2ccccc2)CC1)c1c(O)[nH]c(=O)[nH]c1=O 10.7%
O=C(COC(=O)c1cccnc1Cl)Nc1ccc(S(=O)(=O)N2CCOCC2)cc1 5.66%
Cc1c(-c2ccccc2)cn2c1-c1ccc(C)n1CC2 -3.59%
CCOc1cc(/C=N/Nc2cc(C)nc3ccc(C)cc23)ccc1O 3.4%
Cc1ccc(-c2nn(-c3ccccc3)cc2/C=C2\SC(=S)N(CCCCCC(=O)O)C2=O)o1 34%
CN1CCN(CC#CCC2(O)c3ccccc3-c3ccccc32)CC1 16.2%
CC1(C(=O)OCC(=O)Nc2ncc(Cl)cc2Cl)CC1(Cl)Cl (stereo not given) -3.51%
Cc1cc(C)n(-c2ccc(NC(=O)C3CCCCN3C(=O)c3cccs3)cc2)n1 (stereo not given) 12%
CC(=O)NCCc1ccc(S(=O)(=O)Nc2ccc(C)c(S(=O)(=O)N3CCOCC3)c2)cc1 2.62%
C=CC[C@@H](Cc1ccc(F)cc1)C(=O)OC[C@H]1CCCN1C(=O)[C@H](CC=C)CC(=O)N(CCO)Cc1ccccc1 38.8%
CCCCCCC12CCC(C(=O)O)(CC1)CC2 11.2%
CCCCN1C(=O)/C(=C2/C=CC=CN2C)SC1=S -6.03%
O=C(NCC1(N2CCCCC2)CCCCC1)c1ccc(NS(=O)(=O)c2ccc(F)cc2)cc1 8.39%
O=C(Nc1ccc2c(c1)OCO2)C1CC1(Cl)Cl (stereo not given) 18%
NC(=O)C1CCN(C(=O)c2ccc(-c3ccccc3)cc2)CC1 13.3%
COc1cc(C#Cc2ccc3cc(CCCO)oc(=O)c3c2)cc(OC)c1 38.9%
COc1ccc(CN2[C@@H](CC(=O)O)c3cc(F)ccc3S2(=O)=O)cc1 -1.99%
CC(Oc1ccc2c(-c3ccccc3)cc(=O)oc2c1)C(=O)NC(Cc1c[nH]c2ccccc12)C(=O)O (stereo not given) 15.6%
O=C(CCSCCc1ccccn1)Nc1nccs1 -7.99%
COc1ccc(CCOC2OC(CO)C(OC(=O)/C=C/c3ccc(O)c(OC)c3)C(O[C@H]3O[C@@H](C)[C@H](O)[C@@H](O)[C@H]3O)C2O)cc1O (stereo not given in full) -29.1%
COc1cccc(CNC(=O)c2n[nH]c3ccccc23)c1 -9.68%
CC1(C)NC(=O)N(CCCCSc2ccc(Cl)cc2)C1=O 5.07%
CCC(C)NC(=O)c1ccc(N2CCC3(CC2)OCCO3)c([N+](=O)[O-])c1 (stereo not given) 10.6%
CCCCC(=O)Nc1ccc(C(=O)Nc2cc(C(F)(F)F)ccc2Cl)cc1 21.2%
CCOc1cnc(C(=O)NNC(=O)c2ccccc2Br)o1 -14.2%
N#Cc1ccc(Oc2cc(C(F)(F)F)nc(-c3ccccn3)n2)cc1 11.2%
Cc1ccc(Cn2nnc3c(=O)n(CC(=O)N4CCCCC4)cnc32)cc1 8.92%
O=S(=O)(NCC1CN(S(=O)(=O)c2ccc3c(c2)OCCO3)C1)c1c(F)cccc1F -1.76%
COc1ccc2sc(N(CCCN(C)C)C(=O)c3ccc(S(=O)(=O)N(C)C4CCCCC4)cc3)nc2c1 19.3%
Cc1ccccc1NC(=O)NNC(=O)OC(C)(C)C 20.7%
COc1ccccc1NC(=O)C1CCN(C(=O)c2ccc(C(C)(C)C)cc2)CC1 28.8%

inhibition, active:
COc1ccc(-c2n[nH]c(C)c2-c2ccc(OC)c(OC)c2)c(O)c1 62.5%
O=C(CSc1nc(Nc2ccccc2)nc(N2CCOCC2)n1)Nc1cc(Cl)ccc1O 81.9%
c1ccc(C2CCC(N3CCC(N4CCCCC4)CC3)CC2)cc1 (stereo not given) 91.3%
Cc1ccc2nc(-c3ccncc3)cc(C(=O)Nc3ccc4c(c3)OCCO4)c2c1 60.7%
COc1ccc(-c2nnc(SC(=O)N3c4ccccc4Sc4ccccc43)o2)cc1 69.1%
Cc1ccsc1C(=O)OCC(=O)c1cc(C)n(CC2CCCO2)c1C (stereo not given) 94.1%
CCOc1cc(N2CCOCC2)c(OCC)cc1NC(=O)COc1cccc2cccnc12 90.6%
C=CCN(CC=C)S(=O)(=O)c1ccc(C(=O)Nc2nc3c(s2)CCc2ccccc2-3)cc1 58.5%
COc1ccccc1N(CC(=O)N/N=C(\C)c1ccccc1O)S(=O)(=O)c1ccc(C)cc1 52.3%
COc1ccc(CC(=O)Nc2ccc(-c3nnc(-c4ccc(C)cc4)o3)cc2)cc1 99.8%
O=C(CCl)Nc1cccc(CP(=O)(c2ccccc2)c2ccccc2)c1 96.3%
O=C(CCNC(=O)c1ccc(Cl)cc1)NC1CCCc2ccccc21 (stereo not given) 82.7%
C=CCn1c(C)cc(C2=NNC(=NCC)SC2)c1C 97.3%
Cc1cc(CNC(=O)c2cccc([N+](=O)[O-])c2)c2ccccc2n1 57.9%
CC1(C)Cc2nc3sc4c(SCC(=O)NC(c5ccccc5)c5ccccc5)ncnc4c3cc2CO1 71.8%
C=C(C)COc1ccc(-c2n[nH]c(C)c2-c2ccccc2OC)c(O)c1 53.6%
Cc1cc(C(=O)COc2ccccc2[N+](=O)[O-])c(C)n1-c1cccc(S(=O)(=O)N2CCOCC2)c1 71.1%
COc1cccc(-c2sc3ccc(OC)cc3c2-c2ccc(OCCN3CCCCC3)cc2)c1 96.8%
CC(=O)/C(=N\Nc1ccc(Cl)cc1Cl)Sc1cccc2cccnc12 63.2%
